These results are taken from ChEMBL document CHEMBL3988442, “University of Dundee, Small-Polar-MMV Screening Library” (2021).

For part of these data: Entries with a potency or affinity are not part of this list.

Parameters in all cases: scale not given: direction of the effect not stated beside the values
Test [1] addresses Protein translocase subunit SecA (Escherichia coli (strain K12)) (UniProt P10408). The test is described as follows: Assay to Identify E. coli SecA ATPase Inhibitors. It is filed as functional. As to conditions: 30 µM.
Test [2] concerns the target T1, Ubiquitin-activating enzyme e1, putative (Leishmania donovani (strain BPK282A1)) (UniProt E9BSI1).
T1 sequence (whole entry): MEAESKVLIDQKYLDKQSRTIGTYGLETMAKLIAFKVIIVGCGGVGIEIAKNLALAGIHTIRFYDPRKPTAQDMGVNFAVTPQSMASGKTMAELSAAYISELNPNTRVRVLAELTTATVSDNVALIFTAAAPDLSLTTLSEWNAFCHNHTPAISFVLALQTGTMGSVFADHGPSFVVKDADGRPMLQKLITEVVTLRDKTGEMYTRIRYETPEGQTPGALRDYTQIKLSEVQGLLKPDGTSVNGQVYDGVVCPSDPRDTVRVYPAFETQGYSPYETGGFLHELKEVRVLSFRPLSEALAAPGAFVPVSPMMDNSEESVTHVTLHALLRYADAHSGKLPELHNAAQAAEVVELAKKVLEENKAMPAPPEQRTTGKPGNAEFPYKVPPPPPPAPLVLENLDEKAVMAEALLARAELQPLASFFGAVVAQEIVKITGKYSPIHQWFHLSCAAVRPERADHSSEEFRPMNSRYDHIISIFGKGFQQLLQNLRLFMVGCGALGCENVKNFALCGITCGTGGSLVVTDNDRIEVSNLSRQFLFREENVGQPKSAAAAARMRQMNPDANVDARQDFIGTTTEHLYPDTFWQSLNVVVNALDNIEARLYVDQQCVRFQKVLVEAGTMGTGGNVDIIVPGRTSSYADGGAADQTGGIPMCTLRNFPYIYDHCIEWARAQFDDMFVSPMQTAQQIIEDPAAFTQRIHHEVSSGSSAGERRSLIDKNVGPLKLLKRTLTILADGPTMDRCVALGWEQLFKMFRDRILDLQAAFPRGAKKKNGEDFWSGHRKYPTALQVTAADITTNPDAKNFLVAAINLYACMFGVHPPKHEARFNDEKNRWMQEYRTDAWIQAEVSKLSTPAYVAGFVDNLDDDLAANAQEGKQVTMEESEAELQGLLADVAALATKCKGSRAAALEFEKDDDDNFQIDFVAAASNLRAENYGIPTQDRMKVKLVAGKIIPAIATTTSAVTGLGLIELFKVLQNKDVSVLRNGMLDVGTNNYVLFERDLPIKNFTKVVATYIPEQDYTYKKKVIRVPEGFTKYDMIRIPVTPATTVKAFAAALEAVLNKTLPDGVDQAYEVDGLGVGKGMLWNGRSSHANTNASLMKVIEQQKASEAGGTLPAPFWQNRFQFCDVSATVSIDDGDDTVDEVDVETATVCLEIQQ
The test is described as follows: Leishmania donovani Ubiquitin Activating Enzyme (LdE1). It is filed as functional. The note with it: 30 µM.

The target in test [3] is Sialic acid-binding Ig-like lectin 9 (Homo sapiens) (UniProt Q9Y336). The test is described as follows: Hs-Siglec9 ALPHAscreen SOP 20170721. As to conditions: 10 µM.
Chain of Sialic acid-binding Ig-like lectin 9 (Homo sapiens) (Q9Y336 whole entry): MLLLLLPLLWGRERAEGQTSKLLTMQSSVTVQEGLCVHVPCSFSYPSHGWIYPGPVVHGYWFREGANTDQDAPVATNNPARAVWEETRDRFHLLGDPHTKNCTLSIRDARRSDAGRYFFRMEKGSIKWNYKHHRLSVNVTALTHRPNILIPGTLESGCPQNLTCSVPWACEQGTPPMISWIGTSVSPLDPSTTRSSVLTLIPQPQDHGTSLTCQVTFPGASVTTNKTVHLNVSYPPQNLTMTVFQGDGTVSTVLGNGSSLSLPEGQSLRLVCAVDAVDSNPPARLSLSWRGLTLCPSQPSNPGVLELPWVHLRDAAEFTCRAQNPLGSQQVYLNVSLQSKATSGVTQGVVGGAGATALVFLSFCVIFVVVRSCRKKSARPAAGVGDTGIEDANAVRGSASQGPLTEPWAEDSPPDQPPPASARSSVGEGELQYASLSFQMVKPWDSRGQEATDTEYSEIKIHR
Test [4] concerns Trypanosoma cruzi. The experiment in a line: Trypanosoma cruzi phosphomannomutase and mannose-1-phosphate guanylyltransferase assay. In kind it is functional. The note with it: 10 µM.
Test [5] deals with T2, Arginase-2, mitochondrial (Homo sapiens) (UniProt P78540).
T2 sequence (whole entry): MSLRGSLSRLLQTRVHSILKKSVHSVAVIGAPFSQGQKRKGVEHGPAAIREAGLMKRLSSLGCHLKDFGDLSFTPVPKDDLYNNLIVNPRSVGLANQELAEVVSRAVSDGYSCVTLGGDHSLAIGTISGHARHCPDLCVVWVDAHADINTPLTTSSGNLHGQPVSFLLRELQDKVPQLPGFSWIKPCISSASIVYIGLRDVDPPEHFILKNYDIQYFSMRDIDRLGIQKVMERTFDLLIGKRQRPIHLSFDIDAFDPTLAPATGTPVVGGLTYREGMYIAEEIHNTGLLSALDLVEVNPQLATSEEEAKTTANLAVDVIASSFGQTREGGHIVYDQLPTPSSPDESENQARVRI
The test is described as follows: in vitro enzyme assay to detect the production of urea directly proportional to the activity of Arginase II. Note: in the data most compounds retested in dose-response had high values. In kind it is functional. As to conditions: 33.3 µM.

The target of test [6] is T3, Proteasome subunit beta (Trypanosoma cruzi) (UniProt O96673).
T3 sequence (whole entry): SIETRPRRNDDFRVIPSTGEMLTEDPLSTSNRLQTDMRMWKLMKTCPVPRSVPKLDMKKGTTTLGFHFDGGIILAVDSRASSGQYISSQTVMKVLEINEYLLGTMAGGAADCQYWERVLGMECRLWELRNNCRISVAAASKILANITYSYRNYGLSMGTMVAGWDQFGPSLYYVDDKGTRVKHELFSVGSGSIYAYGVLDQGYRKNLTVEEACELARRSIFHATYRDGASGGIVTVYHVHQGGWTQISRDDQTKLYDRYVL
The test is described as follows: Trypanosoma cruzi proteasome chymotrypsin-like activity (TcProtChymo) assay. Note: in the data most compounds retested in dose-response had high values. In kind it is functional. As to conditions: 9.37 µM.

The species named for test [7] is Homo sapiens. The experiment in a line: To identify inhibition of the IFN signalling (Jak-Stat) pathway via expression of an eGFP reporter gene under the control of an IFN-stimulated response element (ISRE) containing MxA promoter. In kind it is functional. The note with it: 30 µM.
The target of test [8] is T4, Tyrosyl-tRNA synthetase, putative (Trypanosoma cruzi (strain CL Brener)) (UniProt Q4DSP6).
T4 sequence (whole entry): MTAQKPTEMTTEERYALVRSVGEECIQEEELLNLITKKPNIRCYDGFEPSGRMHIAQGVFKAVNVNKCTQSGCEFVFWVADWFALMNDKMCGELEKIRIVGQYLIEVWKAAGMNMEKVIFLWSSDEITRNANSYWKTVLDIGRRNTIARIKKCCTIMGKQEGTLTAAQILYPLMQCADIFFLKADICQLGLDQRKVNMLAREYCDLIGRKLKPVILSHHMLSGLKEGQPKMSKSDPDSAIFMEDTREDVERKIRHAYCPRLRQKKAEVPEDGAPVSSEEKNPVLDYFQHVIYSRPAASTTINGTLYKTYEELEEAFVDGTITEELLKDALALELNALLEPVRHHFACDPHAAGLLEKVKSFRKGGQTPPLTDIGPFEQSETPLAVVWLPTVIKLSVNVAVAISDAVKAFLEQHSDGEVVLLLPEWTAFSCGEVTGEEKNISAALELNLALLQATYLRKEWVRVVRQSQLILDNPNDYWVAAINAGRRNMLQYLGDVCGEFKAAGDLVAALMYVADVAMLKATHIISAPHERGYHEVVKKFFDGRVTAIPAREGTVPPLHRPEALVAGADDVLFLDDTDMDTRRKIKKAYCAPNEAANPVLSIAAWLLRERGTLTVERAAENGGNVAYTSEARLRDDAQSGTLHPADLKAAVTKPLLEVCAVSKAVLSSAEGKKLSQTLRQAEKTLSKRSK
The test is described as follows: Trypanosoma cruzi tyrosyl tRNA synthetase (TcYRS) _High Tyrosine SOP. Note: in the data most compounds retested in dose-response had high values. In kind it is functional. As to conditions: 30 µM.

Test [9] concerns the target T4, Tyrosyl-tRNA synthetase, putative (Trypanosoma cruzi (strain CL Brener)). The experiment in a line: Trypanosoma cruzi tyrosyl tRNA synthetase (TcYRS) SOP. In kind it is functional. The note with it: 30 µM.
Test [10] concerns the target Chromo domain-containing protein 1 (Saccharomyces cerevisiae (strain ATCC 204508 / S288c) (Baker's yeast)) (UniProt P32657). The experiment in a line: ScCHD-1 Enzyme Inhibition Assay. Note: in the data most compounds retested in dose-response had high values. In kind it is functional. As to conditions: 30 µM.

Chain of Chromo domain-containing protein 1 (Saccharomyces cerevisiae (strain ATCC 204508 / S288c) (Baker's yeast)) (P32657 whole entry, the tested form may be a part): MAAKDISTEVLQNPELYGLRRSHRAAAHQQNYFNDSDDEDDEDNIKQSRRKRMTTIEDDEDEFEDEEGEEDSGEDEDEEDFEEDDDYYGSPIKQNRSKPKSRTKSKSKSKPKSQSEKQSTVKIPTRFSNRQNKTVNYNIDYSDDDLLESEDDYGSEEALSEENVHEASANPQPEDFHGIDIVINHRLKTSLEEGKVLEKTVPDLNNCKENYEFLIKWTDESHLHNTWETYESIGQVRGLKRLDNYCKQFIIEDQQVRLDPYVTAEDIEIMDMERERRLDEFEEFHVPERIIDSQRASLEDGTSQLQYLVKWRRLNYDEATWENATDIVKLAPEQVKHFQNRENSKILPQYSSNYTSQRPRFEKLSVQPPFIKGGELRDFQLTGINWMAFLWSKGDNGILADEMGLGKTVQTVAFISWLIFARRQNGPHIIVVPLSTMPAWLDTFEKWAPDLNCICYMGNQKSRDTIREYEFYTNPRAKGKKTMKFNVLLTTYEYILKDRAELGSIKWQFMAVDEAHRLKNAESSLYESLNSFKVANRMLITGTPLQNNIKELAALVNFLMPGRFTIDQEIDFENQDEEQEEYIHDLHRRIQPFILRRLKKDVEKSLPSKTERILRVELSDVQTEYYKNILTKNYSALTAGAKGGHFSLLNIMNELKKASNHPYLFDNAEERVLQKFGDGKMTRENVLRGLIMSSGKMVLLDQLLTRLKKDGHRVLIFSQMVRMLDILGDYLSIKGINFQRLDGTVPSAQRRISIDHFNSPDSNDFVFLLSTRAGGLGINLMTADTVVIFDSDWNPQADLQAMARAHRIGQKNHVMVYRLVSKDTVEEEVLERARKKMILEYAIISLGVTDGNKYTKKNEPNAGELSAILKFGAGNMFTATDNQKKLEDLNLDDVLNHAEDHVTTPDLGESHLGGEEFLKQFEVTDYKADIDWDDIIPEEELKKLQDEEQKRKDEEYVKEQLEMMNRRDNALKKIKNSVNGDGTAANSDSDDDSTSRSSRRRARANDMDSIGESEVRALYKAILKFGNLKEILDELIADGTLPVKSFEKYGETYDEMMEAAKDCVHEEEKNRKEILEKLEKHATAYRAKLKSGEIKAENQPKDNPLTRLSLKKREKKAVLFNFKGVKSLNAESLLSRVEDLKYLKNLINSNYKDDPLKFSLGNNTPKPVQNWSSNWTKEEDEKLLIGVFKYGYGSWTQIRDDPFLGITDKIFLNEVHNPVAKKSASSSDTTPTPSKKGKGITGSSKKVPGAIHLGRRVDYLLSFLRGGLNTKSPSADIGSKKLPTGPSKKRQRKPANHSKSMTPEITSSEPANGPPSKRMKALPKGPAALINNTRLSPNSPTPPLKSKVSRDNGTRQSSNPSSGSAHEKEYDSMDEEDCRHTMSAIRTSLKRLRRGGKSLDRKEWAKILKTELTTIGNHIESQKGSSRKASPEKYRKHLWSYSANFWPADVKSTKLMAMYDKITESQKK
Chain of Protein translocase subunit SecA (Escherichia coli (strain K12)) (P10408 whole entry): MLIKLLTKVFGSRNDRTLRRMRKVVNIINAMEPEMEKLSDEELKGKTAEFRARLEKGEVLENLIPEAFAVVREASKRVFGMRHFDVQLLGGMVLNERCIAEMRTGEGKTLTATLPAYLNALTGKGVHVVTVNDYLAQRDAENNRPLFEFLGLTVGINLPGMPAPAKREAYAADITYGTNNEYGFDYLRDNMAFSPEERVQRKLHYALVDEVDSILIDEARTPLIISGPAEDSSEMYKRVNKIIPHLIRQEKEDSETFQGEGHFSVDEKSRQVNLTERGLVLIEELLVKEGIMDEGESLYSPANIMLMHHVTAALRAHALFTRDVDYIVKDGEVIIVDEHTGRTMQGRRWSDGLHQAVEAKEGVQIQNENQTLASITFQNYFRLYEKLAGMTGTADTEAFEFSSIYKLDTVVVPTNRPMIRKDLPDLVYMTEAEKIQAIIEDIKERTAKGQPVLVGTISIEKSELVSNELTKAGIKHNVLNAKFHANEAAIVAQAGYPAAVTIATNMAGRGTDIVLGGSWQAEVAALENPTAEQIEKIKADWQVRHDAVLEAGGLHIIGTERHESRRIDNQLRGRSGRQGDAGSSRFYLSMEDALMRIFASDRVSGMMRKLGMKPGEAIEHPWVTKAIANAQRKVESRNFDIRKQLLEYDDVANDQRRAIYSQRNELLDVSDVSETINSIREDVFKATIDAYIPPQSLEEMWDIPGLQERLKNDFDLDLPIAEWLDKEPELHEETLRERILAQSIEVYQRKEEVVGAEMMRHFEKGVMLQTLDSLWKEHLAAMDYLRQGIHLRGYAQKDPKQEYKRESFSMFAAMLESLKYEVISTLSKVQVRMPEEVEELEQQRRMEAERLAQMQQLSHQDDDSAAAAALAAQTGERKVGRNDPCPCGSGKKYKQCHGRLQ

As for `Cc1ccc([C@@H]2CN(C(=O)c3csc(C)n3)C[C@H]2NC(=O)C2CC2)cc1`, the Percent Effect in [1] is -13.4%; in [2], 2.7%; in test [3], 0.978%; in test [4], 0.097%; in test [5], -0.35%; in test [6], 5.99%. The Percent Effect is 23.2% in [7], 3.72% in test [8], 17.1% in test [9] and -2.85% in test [10].
Consider `OC(COc1ccc(F)cc1)CN1CCC(Cn2cccn2)CC1` (stereo not given), for which the Percent Effect was 0.447% in test [1]; 18.2% in [2]; 8.44% in [3]; 0.933% in test [4]; -5.12% in test [5]; 6.14% in test [6]. Moreover, the Percent Effect in test [7] is -5.99%; in test [8] it was 10.8%; in test [9], 23.5%; in test [10], -4.98%.
`CCOC1CCCN(C(=O)c2sccc2-n2cnnn2)C1` (stereo not given): the Percent Effect was -1.7% in [1]; 20.5% in test [2]; -9.12% in test [3]; 8.73% in test [4]; -1.23% in test [5]; 13.1% in test [6]. Moreover, the Percent Effect is 21.5% in test [7], 8.13% in test [8], 22.9% in test [9] and -4.42% in test [10].
For `FC(F)(F)Cn1ccnc1CN1CCCC1c1noc(C2CC2)n1` (stereo not given), the Percent Effect was 0.298% in [1]; 10.7% in test [2]; -5.86% in [3]; -3.01% in test [4]; -4.43% in test [5]; 15.7% in test [6]. Besides, the Percent Effect in [7] was 16.6%; in test [8], 4.74%; in [9], 15.4%; in [10], -9.44%.
As for `O=C(c1ncccn1)N1C[C@H]2CCC[C@@]2(COCc2cccnc2)C1`, the Percent Effect was -6.88% in [1]; 3.9% in [2]; -0.0107% in test [3]; -1.46% in test [4]; -4.45% in test [5]; 10.3% in test [6]. Besides, the Percent Effect in test [7] is 89.1%; in test [8] it was -2.63%; in test [9], -7.69%; in [10], -1.21%.
As to `CCc1ccc(CN2CCC3(CC2)NC(=O)CC3c2ccncc2)o1` (stereo not given), the Percent Effect in test [1] is -9.93%; in test [2], 6.49%; in [3], -0.747%; in [4] it was -3.21%; in [5] it was -5.26%; in test [6], 9.27%. The Percent Effect is -2.1% in [7], 0.526% in [8], 7.69% in [9] and -2.68% in test [10].
As for `CN1CC(c2ccccc2)CC2(CCN(CC(=O)N(C)C)CC2)C1` (stereo not given), the Percent Effect in [1] is -6.25%; in [2], 5.41%; in test [3], 9.32%; in [4], 8.44%; in test [5], -3.85%; in test [6] it was 9.42%. The Percent Effect in test [7] is -25%; in [8], 1.6%; in test [9], 17.1%; in test [10], -2.37%.
In the case of `Cc1nc(C)n(CC2CCCN2Cc2nc3ccccc3nc2C)n1` (stereo not given), the Percent Effect in [1] is -4.08%; in test [2], 0%; in test [3], 4.74%; in test [4], -0.402%; in [5] it was 1.33%; in test [6], 15.5%. For the same compound, the Percent Effect in [7] is 2.68%; in [8] it was 5.79%; in [9], 7.69%; in test [10] it was -11.7%.
For the compound `N#Cc1ccccc1C(=O)N1C[C@H](CO)C[C@H](CN2CCCC2)C1`, the Percent Effect was -4.41% in test [1]; -54% in test [2]; 7.55% in test [3]; 6.69% in [4]; 16.4% in test [5]; 5.65% in test [6]. Also, the Percent Effect in test [7] was -3.94%; in test [8], 2.66%; in test [9] it was 9.76%; in test [10], -1.92%.
As for `COCCc1noc(CN2CCOC(Cn3nc(C)cc3C)C2)n1` (stereo not given), the Percent Effect in [1] was -2.32%; in test [2], 10.4%; in [3] it was 14.5%; in test [4], 6.72%; in test [5] it was 8.4%; in test [6] it was -7.89%. Moreover, the Percent Effect in [7] is 7.1%; in test [8] it was 4.9%; in test [9], 18.8%; in [10], -6.59%.
Take `Cc1cc(CN(C)C(=O)c2ccnc(N(C)C)c2)no1`: the Percent Effect in [1] is -2.33%; in [2], 8%; in [3], 1.08%; in test [4] it was -5.82%; in test [5], 2.22%; in test [6] it was 4.67%. The Percent Effect in test [7] was 9.46%; in [8], 3.68%; in test [9], 10.3%; in test [10] it was -13.6%.
As to `CC(C)=CCN1CCC(c2nccn2Cc2cscn2)CC1`, the Percent Effect in [1] was -6.89%; in test [2] it was 5.41%; in [3], 7.33%; in test [4], 9.8%; in test [5] it was -5.94%; in [6], 9.07%. The Percent Effect in test [7] is -16%; in test [8], 6.92%; in [9] it was 14.6%; in test [10], -4.64%.
